Measured values reported in PubChem BioAssay AID1347131 (National Center for Advancing Translational Sciences (NCATS), 2019).
In all, about 410,000 compounds went through this assay and about 2,000 (0.49%) were called active. Another 8% or so got no clear call; they are omitted. The list comes from a sample in which actives are over-represented; it also holds similar structures and randomly drawn compounds. Values without a mark were called inactive. The call rests on the fitted dose curve; tested in HEK293 reporter line.
Potency means the concentration at half of the fitted maximal effect.

Test: qHTS Assay for Foot and Mouth Disease Virus Antivirals: Primary Screen against the MLPCN compound library; further: nearly all actives have a fitted effect of over 55% in size
Details: FMDV antiviral cell-based qHTS; series mostly up to 57.9 µM; activity, negative = inhibition: at the top concentration
For `C[C@H](CO)N1C[C@H](C)[C@@H](CN(C)C(=O)NC2CCCCC2)Oc2c(NS(=O)(=O)c3cccs3)cccc2C1=O`, the “activity, negative = inhibition” value was 104%. For `O=C(CSc1nnc2c(Cl)cc(Cl)cn12)N1CCOCC1`, the “activity, negative = inhibition” value was -14.8%. For `CC(C)NC(=S)NN(c1ccccc1)c1ccccc1`, the “activity, negative = inhibition” value was -35.6%. In the case of `CCOC(=O)C1=C(C)Nc2ccccc2N=C1NC(=O)c1oc2ccccc2c1COC`, the “activity, negative = inhibition” value is reported as -41%. In the case of `Cc1ccc(S(=O)(=O)N2CCN(C(=O)CCCN3C(=O)NC4(CCCC4)C3=O)CC2)cc1C`, the “activity, negative = inhibition” value is reported as -33.6%. In the case of `Cc1ccc(/C=C/c2nc3ccccc3c(=O)n2CCc2ccccc2)cc1`, the “activity, negative = inhibition” value is reported as -32.9%. With `CC1=[N+](C)c2ccc3ccccc3c2C1(C)C` the “activity, negative = inhibition” value was -33.1%. With `COc1ccc(OC)c(S(=O)(=O)Nc2ccc(F)cc2)c1` the “activity, negative = inhibition” value was 125%. In the case of `COc1ccc(C[C@H]2CN3C(=NC[C@@H]3Cc3ccc(O)cc3)N2C[C@H](C)NC(=O)CCC2CCCCC2)cc1`, the “activity, negative = inhibition” value is reported as -31.2%. For `CCOC(=O)Cn1nc(C)c(NC(=O)COc2ccc(OC)cc2)c1C`, the “activity, negative = inhibition” value was -31.4%. In the case of `CC1CC(C)CN(S(=O)(=O)c2ccc(C(=O)Nc3sccc3C(N)=O)cc2)C1` (stereo not drawn), the Potency is reported as 8.91 µM (active). In the case of `COc1ccc(-c2cc(C(=O)N3CCCCC3)no2)cc1OC`, the “activity, negative = inhibition” value is reported as 101%. In the case of `Cc1ccc(C)c(N2CCN(C(=O)CCS(=O)(=O)c3ccc4c(c3)NC(=O)CO4)CC2)c1`, the Potency is reported as 12.6 µM (active). With `CCCC(=O)N1CCN(c2nc(CC(C)C)c3c(c2C#N)CCC3)CC1` the “activity, negative = inhibition” value was -32%. In the case of `CC(C)Oc1ccc(CNC(=O)c2cccc(NC(=O)N3CCSc4ncccc43)c2)cc1`, the Potency is reported as 20 µM (active). In the case of `CN(c1ccccc1)S(=O)(=O)c1ccc(C(=O)Nc2ccncc2)cc1`, the “activity, negative = inhibition” value is reported as -22.9%. For `CCOc1ccc(-c2ccc(/C=C3/C(=N)N4C=CSC4=NC3=O)o2)c([N+](=O)[O-])c1`, the “activity, negative = inhibition” value was -9.4%. In the case of `Cc1ccccc1OCc1nnc(SCC(=O)Nc2c(C)n(C)n(-c3ccccc3)c2=O)n1-c1ccccc1`, the “activity, negative = inhibition” value is reported as -43.3%. In the case of `COc1cccc(N2CCN(C(=O)c3ccc4c(Cl)c5c(nc4c3)CCCC5)CC2)c1`, the “activity, negative = inhibition” value is reported as -40.7%. For `Cc1ccc(-c2csc(Nc3ccc(S(N)(=O)=O)cc3)n2)o1`, the “activity, negative = inhibition” value was -30.9%. With `Cc1ccc(/C=C/c2nc3ccccc3n2S(=O)(=O)c2cccc(Cl)c2)cc1` the Potency was 8.91 µM (active). In the case of `Cc1occc1C(=O)NNC(=S)Nc1ccccc1`, the “activity, negative = inhibition” value is reported as 122%. With `Brc1ccc(C2C3=C(Nc4ncnn42)c2ccccc2OC3c2ccncc2)cc1` (stereo not drawn) the Potency was 17.8 µM (active). With `Cc1ccc(C)c(N2CCN(C(=O)c3cnn(-c4ccccc4Cl)c3C3CCN(C(=O)OC(C)(C)C)CC3)CC2)c1` the “activity, negative = inhibition” value was -38.2%. With `Cc1ccc(C(=O)Cn2c(=N)n(N)c3ccccc32)cc1` the “activity, negative = inhibition” value was -55.9%. In the case of `O=C(NCc1ccc(F)cc1)C(=O)NCC(c1cccs1)S(=O)(=O)c1cccs1` (stereo not drawn), the “activity, negative = inhibition” value is reported as -30.9%. In the case of `Cc1ccc(F)c([C@H]2C3C=CCC(c4ccccc4)C3C(=O)N2Cc2ccccc2)c1` (stereo partly drawn), the “activity, negative = inhibition” value is reported as -38.9%. With `N=c1ccn(Cc2ccc(Cl)c(Cl)c2)cc1` the “activity, negative = inhibition” value was -6.86%. In the case of `C[C@H](NC(=O)c1ccc(C(C)(C)C)cc1)C(=O)N1CCN(C/C=C/c2ccccc2)CC1`, the “activity, negative = inhibition” value is reported as -40.1%. With `CCOC(=O)c1cc(-c2ccccc2)n(CCC(=O)N2CCN(c3ccccc3OC)CC2)c1C` the “activity, negative = inhibition” value was -30.1%. For `Cc1ccc(C(=O)Nc2ccc3c(c2)OCCO3)c(Cl)c1`, the Potency was 11.2 µM (active). With `O=C(CSc1nc2ccccc2c(=O)n1Cc1ccco1)c1ccc(F)cc1` the “activity, negative = inhibition” value was -32.3%. With `Cc1ccc(NC(=O)COC(=O)C2CC2C)c(S(=O)(=O)N2CCCCC2)c1` (stereo not drawn) the “activity, negative = inhibition” value was -31.9%. With `CCc1cccc(C)c1Nc1c(-c2ccccc2)nc2sccn12` the “activity, negative = inhibition” value was -32%. For `CCCCC(=O)N1CCN(c2nc3c(C)c(C)ccc3s2)CC1`, the “activity, negative = inhibition” value was -31.7%. With `O=C(COc1ccc(F)cc1)Nc1ccc2nc(SCC(=O)N3CCc4ccccc43)sc2c1` the Potency was “inactive”. With `O=C(/C=C/c1cccs1)N1CCC2(CC1)Oc1ccc(Cl)cc1C(=O)C21CC(c2cccnc2)=NO1` (stereo not drawn) the “activity, negative = inhibition” value was -37.6%. For `COc1ccc(C(=O)c2cn(Cc3ccccc3)c3ccccc3c2=O)cc1OC`, the “activity, negative = inhibition” value was -30.9%. With `CCOc1ccc(-c2nnc(NC(=O)COc3ccccc3F)o2)cc1` the “activity, negative = inhibition” value was 119%. For `O=C(CCS(=O)(=O)c1ccc(Br)cc1)N1CCN(c2ccccc2F)CC1`, the “activity, negative = inhibition” value was -41.8%. For `Cc1ccc(NC(=O)c2cc(-c3cccs3)nc3ccccc23)c(C)c1`, the “activity, negative = inhibition” value was -38.9%. With `O=C(Nc1ccc(Br)cc1)c1cccc(N2C(=O)C3CCCCC3C2=O)c1` (stereo not drawn) the “activity, negative = inhibition” value was -34.9%. In the case of `COc1ccc(-c2noc(CCCOc3ccccc3)n2)cc1OC`, the “activity, negative = inhibition” value is reported as -34.9%. For `COc1ccc2c(c1)C1(C)CC(C)(C)N2C(=O)N1c1ccccc1` (stereo not drawn), the “activity, negative = inhibition” value was -39.4%. For `CCOC(=O)CC1(C)NC(C(=O)O)C(C)(C)S1` (stereo not drawn), the “activity, negative = inhibition” value was 0%. With `COc1ccc(-c2nsc3c(N4CCCC4)ncnc23)cc1` the Potency was 22.4 µM (active). For `Cc1cc(CN(C)C(=O)c2cc(COc3ccc4ncccc4c3)on2)on1`, the “activity, negative = inhibition” value was -33.2%. For `Cc1oc(-c2nc3ccccc3n2C)cc1C(=O)c1ccccc1`, the Potency was 17.8 µM (active). With `OC[C@@H]1CN(Cc2ccc(Cl)cc2)C[C@H](n2cnc3c(NC4CCCC4)ncnc32)O1` the “activity, negative = inhibition” value was -33.7%. For `COc1ccc(CN2CCN(Cc3ccc(C(F)(F)F)cc3)CC2)c(OC)c1`, the “activity, negative = inhibition” value was -30.9%. With `CCOc1ccc(NC(=O)CN2C(=O)CCSc3ccc(S(=O)(=O)N4CCCC4)cc32)cc1` the “activity, negative = inhibition” value was -41.6%. For `N#CC1=C(N)Nc2nc3ccccc3n2C1c1ccc(F)cc1` (stereo not drawn), the “activity, negative = inhibition” value was -40.9%. In the case of `Cc1ccc(-n2ncc3c(N4CCCCCC4)ncnc32)cc1`, the “activity, negative = inhibition” value is reported as -98.4%. With `CCc1ccccc1NC(=O)Cn1nc(C)c2nn(-c3ccc(Cl)cc3)c(C)c2c1=O` the “activity, negative = inhibition” value was -30.7%. In the case of `CCn1cc(C(=O)OCC(=O)OC2CC(C)CCC2C(C)C)c(=O)c2ccc(C)nc21` (stereo not drawn), the Potency is reported as 22.4 µM (active). With `Cc1ccccc1Nc1sc(C(=O)c2ccccc2)c(N)c1S(C)(=O)=O` the “activity, negative = inhibition” value was -27.5%. With `CN(c1ccccc1)S(=O)(=O)c1ccc(Cl)c(C(=O)Nc2nc3ccccc3[nH]2)c1` the “activity, negative = inhibition” value was -40.3%. For `Nc1nc2ccccc2n1C(=O)c1ccc(F)cc1`, the Potency was 12.6 µM (active). In the case of `COc1ccccc1Nc1cc(C)nc2c(C)ccc([N+](=O)[O-])c12`, the “activity, negative = inhibition” value is reported as -34.1%. With `CCOC(=O)CNC(=O)CSc1nnc(NC(=O)c2ccc(C)cc2)s1` the Potency was 12.6 µM (active). With `Cc1ccc2nc(-c3ccc(NC(=O)CCN4C(=O)c5ccccc5C4=O)cc3)sc2c1` the Potency was 7.08 µM (active). For `Cc1cccc(/C(N)=N/OC(=O)c2ccc(Cl)cc2Cl)c1`, the Potency was 20 µM (active). For `Cc1ccc(S(=O)(=O)N(C)CCCC(=O)Nc2cc(C)ccc2C)cc1`, the “activity, negative = inhibition” value was -34.2%.
